This passage reports Potency results from PubChem BioAssay (Tox21).

Several values for one entry are separate records, joined by “and”; a condition that tells them apart may be missing. Identical values can stand only once. Records with an inconclusive call do not appear. A structure can be active in one record and inactive in another. Activity calls are given as the source filed them. Unless noted, calls follow the shape of the dose curve; as a rule, active = well fitted curve in the direction sought with a large enough effect in the repeat runs; inconclusive = weak or mixed curves; inactive = no such curve, though single readings can be large; an effect the other way counts as inactive or inconclusive.

For assay [1], the target named is Acetylcholinesterase (Homo sapiens) (UniProt P22303). Briefly: Acetylcholinesterase (AChE) small molecule antagonists: colormetric cell-based qHTS assay (AID 1347395; calls by dose curve; also: nearly all actives have a fitted effect of over 30% in size). The procedure, abridged: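 AChE inhibition read colorimetrically via DTNB–thiocholine in SH-SY5Y cells. Compound 30 min, substrate 90 min, both 37 C.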
Acetylcholinesterase (Homo sapiens), sequence (P22303 whole entry, looked up): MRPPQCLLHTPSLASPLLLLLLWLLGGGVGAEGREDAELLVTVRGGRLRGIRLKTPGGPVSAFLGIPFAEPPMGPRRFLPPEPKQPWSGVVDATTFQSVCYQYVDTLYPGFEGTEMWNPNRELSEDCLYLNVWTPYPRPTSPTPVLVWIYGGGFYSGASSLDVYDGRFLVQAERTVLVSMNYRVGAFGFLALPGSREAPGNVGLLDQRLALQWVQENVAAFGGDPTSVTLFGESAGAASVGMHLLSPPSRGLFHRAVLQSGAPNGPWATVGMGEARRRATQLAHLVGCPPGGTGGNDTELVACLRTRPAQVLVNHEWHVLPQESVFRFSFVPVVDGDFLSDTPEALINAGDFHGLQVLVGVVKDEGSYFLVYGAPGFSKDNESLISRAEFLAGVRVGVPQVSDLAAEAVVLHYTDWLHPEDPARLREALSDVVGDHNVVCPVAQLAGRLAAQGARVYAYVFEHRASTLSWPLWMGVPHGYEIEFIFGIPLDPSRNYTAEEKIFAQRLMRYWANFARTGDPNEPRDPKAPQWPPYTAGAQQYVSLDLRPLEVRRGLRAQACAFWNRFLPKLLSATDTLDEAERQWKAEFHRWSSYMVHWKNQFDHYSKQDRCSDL
Assay [2] has the same target. Nature of the assay: Acetylcholinesterase (AChE) small molecule antagonists: enzyme-based qHTS assay (AID 1347397; calls by dose curve; also: nearly all actives have a fitted effect of over 55% in size). Particulars: Potency: AChE enzyme activity inhibition. Put shortly: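 Recombinant human AChE, dispensed at 50 mU/mL, was preincubated with Tox21 10K compounds or DMSO vehicle for 30 min at room temperature. DTNB plus acetylthiocholine was then added, and thiocholine was measured colorimetrically after a further 10 min.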
(qHTS replaces the single test concentration by a dilution series.)

Assay [3] shares this target. Briefly: Acetylcholinesterase (AChE) small molecule antagonists: fluorescence cell-based qHTS assay (AID 1347398; calls by dose curve; also: nearly all actives have a fitted effect of over 50% in size). Particulars: Potency: AChE activity. The procedure, abridged:
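Human SH-SY5Y cells were plated overnight at 37 C, exposed to compound for 30 min at 37 C, 5% CO2, then given acetylthiocholine plus Thiolite Green for 40 min at room temperature; thiocholine fluorescence (Ex/Em 490/520 nm) reports endogenous AChE activity.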

Assay [4] shares this target. Nature of the assay: Acetylcholinesterase (AChE) small molecule antagonists: enzyme-based qHTS assay with human liver microsomes (AID 1347399; calls by dose curve; also: nearly all actives have a fitted effect of over 60% in size). Particulars: Potency: qHTS inhibition. Put shortly:
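Recombinant human AChE (50 mU/mL in the enzyme mix) and human liver microsomes (0.25 mg/mL final) were preincubated with compound and NADPH (0.25 mg/mL final) for 30 min at 37 C. Acetylthiocholine/DTNB was then added; thiocholine was read colorimetrically after 10 min at room temperature.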

Assay [5] addresses Cytochrome P450 2D6 (Homo sapiens) (UniProt P10635). Nature of the assay: Cytochrome P450 Family 2 Subfamily D Member 6 (CYP2D6) small molecule antagonists: luciferase reporter qHTS assay (AID 1671196). Also: nearly all actives have a fitted effect of over 50% in size. Put shortly: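 Cell-free P450-Glo system: CYP2D6 with proluciferin substrate was pre-incubated with compound for 10 min, then reacted with NADPH regeneration for 1 h at room temperature. Luciferin product was detected after 20 min, and data were reported as relative luminescence units.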

Assay [6] concerns the target Cytochrome P450 2C19 (Homo sapiens) (UniProt P33261). Briefly: Cytochrome P450 Family 2 Subfamily C Member 19 (CYP2C19) small molecule antagonists: luciferase reporter qHTS assay (AID 1671197). Also: nearly all actives have a fitted effect of over 65% in size. Put shortly:
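Inhibition of CYP2C19 was scored from loss of luminescence in a P450-Glo proluciferin substrate assay, NADPH-started and run 1 h at 37C, with ketoconazole as positive control.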
(Reporter assays use an easily measured gene product as a stand-in for the process of interest.)

For assay [7], the target named is Cytochrome P450 2C9 (Homo sapiens) (UniProt P11712). Briefly: Cytochrome P450 Family 2 Subfamily C Member 9 (CYP2C9) small molecule antagonists: luciferase reporter qHTS assay (AID 1671198). Also: nearly all actives have a fitted effect of over 50% in size. Put shortly:
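CYP2C9 activity was measured with a P450-Glo proluciferin substrate. Enzyme–substrate mix was held with compound for 10 min at room temperature, then NADPH regeneration solution was added for 1 h at 37C. Luciferin product was read as luminescence.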

The target of assay [8] is Voltage-gated inwardly rectifying potassium channel KCNH2 (Homo sapiens) (UniProt Q12809). Briefly: Human Ether-a-go-go-Related Gene (hERG) channel small molecule antagonists: fluorescence cell-based qHTS assay (AID 1671200). Also: nearly all actives have a fitted effect of over 50% in size. Put shortly:
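Kinetic two-minute fluorescence traces, sampled at 1 s, were collected following thallium stimulus of U2OS cells (1000 per well) that had been cultured overnight at 37 C and loaded with FluxOR II.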
A general note: The hERG channel carries a current that helps repolarise heart muscle cells.

The target of assay [9] is Cytochrome P450 3A4 (Homo sapiens) (UniProt P08684). Nature of the assay: Cytochrome P450 Family 3 Subfamily A Member 4 (CYP3A4) small molecule antagonists: luciferase reporter qHTS assay (AID 1671201). Also: nearly all actives have a fitted effect of over 50% in size. Put shortly:
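Proluciferin-to-luciferin conversion by CYP3A4, NADPH-regenerated, 1 h RT; luminescence read as RLU. Ketoconazole as control.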

The target in assay [10] is Cytochrome P450 1A2 (Homo sapiens) (UniProt P05177). Briefly: Cytochrome P450 Family 1 Subfamily A Member 2 (CYP1A2) small molecule antagonists: luciferase reporter qHTS assay (AID 1671199). Also: nearly all actives have a fitted effect of over 50% in size. Put shortly: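 P450-Glo CYP1A2 enzyme–proluciferin substrate mix with compound 10 min at room temperature, then NADPH regeneration 1 h at room temperature. Luciferin detection reagent added, luminescence read after 20 min; furafylline positive control.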
Cytochrome P450 1A2 (Homo sapiens), sequence (P05177 whole entry, looked up): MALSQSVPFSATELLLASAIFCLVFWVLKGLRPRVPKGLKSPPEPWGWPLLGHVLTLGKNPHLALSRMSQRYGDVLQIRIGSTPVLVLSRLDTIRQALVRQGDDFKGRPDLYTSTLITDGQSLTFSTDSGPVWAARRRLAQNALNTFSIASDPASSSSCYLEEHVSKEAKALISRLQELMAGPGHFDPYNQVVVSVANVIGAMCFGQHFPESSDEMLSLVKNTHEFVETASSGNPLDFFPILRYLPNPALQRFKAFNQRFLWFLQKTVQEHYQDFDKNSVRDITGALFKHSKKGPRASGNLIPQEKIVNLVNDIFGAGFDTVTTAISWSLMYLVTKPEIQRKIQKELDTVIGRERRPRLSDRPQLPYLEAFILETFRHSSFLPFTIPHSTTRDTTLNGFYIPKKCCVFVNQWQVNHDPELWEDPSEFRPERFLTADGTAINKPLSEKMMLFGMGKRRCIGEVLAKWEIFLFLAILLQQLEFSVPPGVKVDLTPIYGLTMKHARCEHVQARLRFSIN
Potency is read from the fitted curve at half-maximal effect.

Voltage-gated inwardly rectifying potassium channel KCNH2 (Homo sapiens), sequence (Q12809 whole entry, looked up): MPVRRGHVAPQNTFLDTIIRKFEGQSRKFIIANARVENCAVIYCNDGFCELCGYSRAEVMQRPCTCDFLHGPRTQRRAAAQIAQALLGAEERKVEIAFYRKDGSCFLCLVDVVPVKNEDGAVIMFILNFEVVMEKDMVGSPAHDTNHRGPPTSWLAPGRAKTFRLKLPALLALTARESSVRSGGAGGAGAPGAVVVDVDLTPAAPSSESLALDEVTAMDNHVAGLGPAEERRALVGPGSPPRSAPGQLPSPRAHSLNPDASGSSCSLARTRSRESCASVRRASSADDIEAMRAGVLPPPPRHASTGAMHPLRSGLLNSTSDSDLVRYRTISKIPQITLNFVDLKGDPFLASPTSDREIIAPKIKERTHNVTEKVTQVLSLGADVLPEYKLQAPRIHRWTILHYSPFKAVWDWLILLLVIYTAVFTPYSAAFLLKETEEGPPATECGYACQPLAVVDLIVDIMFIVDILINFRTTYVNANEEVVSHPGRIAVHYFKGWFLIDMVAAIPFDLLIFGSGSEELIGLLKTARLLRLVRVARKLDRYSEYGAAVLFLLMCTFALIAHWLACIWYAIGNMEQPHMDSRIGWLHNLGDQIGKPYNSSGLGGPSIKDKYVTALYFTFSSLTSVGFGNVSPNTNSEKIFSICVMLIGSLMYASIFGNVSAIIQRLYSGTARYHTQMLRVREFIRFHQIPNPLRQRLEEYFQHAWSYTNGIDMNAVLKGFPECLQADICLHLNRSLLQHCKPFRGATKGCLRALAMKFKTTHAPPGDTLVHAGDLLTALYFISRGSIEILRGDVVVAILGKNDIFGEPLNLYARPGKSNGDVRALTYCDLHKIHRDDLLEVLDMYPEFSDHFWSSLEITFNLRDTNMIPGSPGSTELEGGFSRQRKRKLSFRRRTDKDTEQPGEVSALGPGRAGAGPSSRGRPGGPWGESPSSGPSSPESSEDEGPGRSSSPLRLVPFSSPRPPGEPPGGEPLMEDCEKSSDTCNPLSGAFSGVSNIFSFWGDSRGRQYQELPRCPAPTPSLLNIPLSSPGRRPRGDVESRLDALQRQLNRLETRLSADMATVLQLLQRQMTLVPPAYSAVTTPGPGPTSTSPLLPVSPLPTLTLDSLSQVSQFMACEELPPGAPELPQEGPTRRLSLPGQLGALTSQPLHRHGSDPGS
Cytochrome P450 2C9 (Homo sapiens), sequence (P11712 whole entry, looked up): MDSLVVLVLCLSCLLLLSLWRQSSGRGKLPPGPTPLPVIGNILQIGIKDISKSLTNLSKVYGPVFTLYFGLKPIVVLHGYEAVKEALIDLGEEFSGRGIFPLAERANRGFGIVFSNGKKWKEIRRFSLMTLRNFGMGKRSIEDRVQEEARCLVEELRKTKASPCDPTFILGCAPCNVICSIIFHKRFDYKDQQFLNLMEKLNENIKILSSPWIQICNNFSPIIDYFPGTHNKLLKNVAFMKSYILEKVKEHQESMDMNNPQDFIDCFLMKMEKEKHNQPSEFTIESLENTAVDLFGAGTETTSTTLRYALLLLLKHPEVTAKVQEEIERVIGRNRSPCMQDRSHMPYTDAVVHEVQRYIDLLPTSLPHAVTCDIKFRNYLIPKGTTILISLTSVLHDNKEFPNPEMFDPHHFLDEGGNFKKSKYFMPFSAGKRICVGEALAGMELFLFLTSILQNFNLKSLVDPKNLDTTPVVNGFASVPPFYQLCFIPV
Cytochrome P450 3A4 (Homo sapiens), sequence (P08684 whole entry, looked up): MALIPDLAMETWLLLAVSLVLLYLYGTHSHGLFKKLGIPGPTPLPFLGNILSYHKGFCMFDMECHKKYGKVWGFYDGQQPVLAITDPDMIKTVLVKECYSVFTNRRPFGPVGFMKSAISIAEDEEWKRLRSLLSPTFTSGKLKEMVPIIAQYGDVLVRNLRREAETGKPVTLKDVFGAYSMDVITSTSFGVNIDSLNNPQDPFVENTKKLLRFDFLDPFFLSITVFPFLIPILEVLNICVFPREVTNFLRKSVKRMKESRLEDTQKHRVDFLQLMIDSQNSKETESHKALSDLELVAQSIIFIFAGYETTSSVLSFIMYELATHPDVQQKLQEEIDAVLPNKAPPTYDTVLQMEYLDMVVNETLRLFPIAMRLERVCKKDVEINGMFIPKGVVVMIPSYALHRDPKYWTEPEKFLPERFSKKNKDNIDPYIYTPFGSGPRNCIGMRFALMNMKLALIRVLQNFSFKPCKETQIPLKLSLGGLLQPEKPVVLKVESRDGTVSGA
Cytochrome P450 2D6 (Homo sapiens), sequence (P10635 whole entry, looked up): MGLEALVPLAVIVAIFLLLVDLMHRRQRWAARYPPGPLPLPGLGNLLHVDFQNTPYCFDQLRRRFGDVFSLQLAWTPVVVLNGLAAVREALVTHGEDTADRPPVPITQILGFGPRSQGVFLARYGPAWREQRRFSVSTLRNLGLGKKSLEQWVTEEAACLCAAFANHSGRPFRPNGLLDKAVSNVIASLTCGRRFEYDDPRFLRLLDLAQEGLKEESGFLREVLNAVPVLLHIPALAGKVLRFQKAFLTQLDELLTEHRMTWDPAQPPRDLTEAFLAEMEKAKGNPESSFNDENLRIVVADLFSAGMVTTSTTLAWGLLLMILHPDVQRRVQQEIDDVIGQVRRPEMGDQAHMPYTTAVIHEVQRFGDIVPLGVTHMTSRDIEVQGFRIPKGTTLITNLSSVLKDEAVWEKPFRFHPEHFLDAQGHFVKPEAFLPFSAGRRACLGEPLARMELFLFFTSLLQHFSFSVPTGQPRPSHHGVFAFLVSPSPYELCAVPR
Cytochrome P450 2C19 (Homo sapiens), sequence (P33261 whole entry, looked up): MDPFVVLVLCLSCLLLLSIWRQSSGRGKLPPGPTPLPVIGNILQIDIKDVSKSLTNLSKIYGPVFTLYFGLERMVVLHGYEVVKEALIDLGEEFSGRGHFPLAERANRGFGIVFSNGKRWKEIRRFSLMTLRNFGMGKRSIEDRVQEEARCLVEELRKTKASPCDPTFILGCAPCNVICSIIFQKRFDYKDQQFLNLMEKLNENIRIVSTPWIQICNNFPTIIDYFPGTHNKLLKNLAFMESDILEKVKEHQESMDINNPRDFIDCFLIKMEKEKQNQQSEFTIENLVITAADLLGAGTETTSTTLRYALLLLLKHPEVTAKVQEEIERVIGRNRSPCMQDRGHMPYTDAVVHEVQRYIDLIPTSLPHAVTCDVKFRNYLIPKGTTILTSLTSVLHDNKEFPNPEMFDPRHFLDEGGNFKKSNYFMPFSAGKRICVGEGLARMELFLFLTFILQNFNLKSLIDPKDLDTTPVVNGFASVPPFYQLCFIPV

On to `CC(C)NC(C)C`, for which the Potency result in assay [1], in assay [2], in [3], in [4], in assay [5] and in assay [6] was “inactive” each time. Also, the Potency entry in [7], in assay [8] and in [9] was “inactive” each time.
Consider `Cc1ccc(OP(=O)(Oc2ccc(C)cc2)Oc2ccc(C)cc2)cc1`, for which the Potency result in assay [1], in [2], in [3], in assay [4] and in assay [5] was “inactive” each time. The Potency in assay [6] was 3.99 µM (active) and 5.03 µM (active); in [7], 7.09 µM (active) and 8.94 µM (active); in assay [9] it was 7.09 µM (active) and 10 µM (active).
Turning to `Oc1c(Cl)c(Cl)c(Cl)c(Cl)c1Cl`, the Potency entry in [1], in assay [2], in assay [3], in assay [4], in [8] and in assay [9] was “inactive” throughout. Moreover, the Potency entry in assay [5] is “inactive and 796 nM (active)”; in assay [6] it was 34.9 µM (active) and 15.9 µM (active) and inactive; in assay [10], 62 µM (active) and 35.5 µM (active) and 79.6 µM (active).
Consider `C[C@]12CCC(=O)C(O)=C1CC[C@@H]1[C@@H]2CC[C@]2(C)C(=O)CC[C@@H]12`, for which the Potency result in [1], in assay [2], in assay [3], in assay [4], in assay [10] and in assay [8] was “inactive” each time. Moreover, the Potency in assay [5] is 31.7 µM (active); in assay [6], 20 µM (active).
Take `N[C@@H](Cc1ccc(N(CCCl)CCCl)cc1)C(=O)O`: the Potency in assay [5] is 34.1 µM (active) and 34.7 µM (active); in assay [6] it was 8.57 µM (active) and 17.4 µM (active); in [7], 17.1 µM (active) and 27.5 µM (active). Further, the Potency entry in assay [8] was “inactive”.
As to `Cc1cc(Cl)ccc1OCCCC(=O)O`, the Potency entry in assay [1], in assay [2], in assay [3], in [4], in assay [5] and in assay [10] was “inactive” in each case. The Potency result in assay [8] and in assay [9] was “inactive” throughout. The Potency in assay [6] is 82.8 µM (active) and inactive.
For the compound `CC(C)(C)c1ccccc1O`, the Potency result in assay [1], in assay [2], in assay [3], in assay [4], in assay [5] and in [6] was “inactive” each time. The Potency result in assay [7], in assay [8] and in assay [9] was “inactive” each time.
`O=C(O)CC[N+](=O)[O-]`: the Potency result in [1] was “inactive and 8.94 µM (active)”; in [2] it was “inactive and 28.3 µM (active)”; in assay [3], “inactive and 7.96 µM (active)”. The Potency entry in [4], in assay [5], in assay [6], in [10], in [8] and in [9] was “inactive” each time.
For the compound `Nc1ccncc1`, the Potency result in assay [1], in assay [2], in assay [3], in assay [4], in assay [5] and in assay [6] was “inactive” each time. The Potency entry in assay [8] and in [9] was “inactive” in each case.
On to `CNC(=O)Oc1cccc2c1OC(C)(C)O2`, for which the Potency was 1.04 µM (active) and 399 nM (active) in assay [1]; 1.65 µM (active) and 356 nM (active) in assay [2]; 826 nM (active) and 224 nM (active) in assay [3]; 10.4 µM (active) and 5.03 µM (active) in assay [4]; 36.9 µM (active) and 71 µM (active) in assay [6]; 35.6 µM (active) in [10]. Moreover, the Potency entry in assay [5], in assay [8] and in assay [9] was “inactive” in each case.
`CCOC(=S)S`: the Potency entry in assay [8] is “inactive”.
On to `CCN(CC)C(=O)SCc1ccc(Cl)cc1`, for which the Potency entry in assay [1], in assay [2], in assay [3], in assay [4], in assay [5] and in assay [9] was “inactive” in each case. In addition, the Potency was 581 nM (active) and 564 nM (active) in assay [6]; 32.7 µM (active) and 25.2 µM (active) in assay [7].
Consider `CCOC(=O)C(C)OC(=O)c1cc(Oc2ccc(C(F)(F)F)cc2Cl)ccc1[N+](=O)[O-]` (stereo unspecified), for which the Potency entry in [1], in assay [2], in [3], in assay [4], in [10] and in assay [8] was “inactive” throughout. The Potency entry in [9] was “inactive”. For the same compound, the Potency was 6.3 µM (active) and 6.33 µM (active) in assay [6]; 7.06 µM (active) and 7.1 µM (active) in assay [7].
Turning to `COc1ccc(C(CN(C)C)C2(O)CCCCC2)cc1` (stereo unspecified), the Potency entry in assay [8] is “inactive”.
Take `CC(C)c1ccc(CO)cc1`: the Potency entry in [1], in assay [2], in assay [3], in assay [4], in assay [5] and in [8] was “inactive” each time. The Potency entry in assay [9] was “inactive”. Moreover, the Potency in [7] was 39.9 µM (active).
`O=P(Oc1ccccc1)(Oc1ccccc1)Oc1ccccc1`: the Potency was 19.9 µM (active) and 20 µM (active) in assay [1]; 7.06 µM (active) and 11.2 µM (active) in [2]; 2.51 µM (active) and 3.56 µM (active) in assay [3]; 35.4 µM (active) and 71 µM (active) in [4]; 2.81 µM (active) and 5.64 µM (active) in assay [6]; 6.3 µM (active) and 6.33 µM (active) in assay [7]. Further, the Potency in [8] is 21.8 µM (active) and 38.9 µM (active). Moreover, the Potency result in assay [5] and in assay [9] was “inactive” in each case.
On to `C#C[C@]1(O)CC[C@H]2[C@@H]3CCC4=CC(=O)CC[C@]4(C)[C@H]3CC[C@@]21C`, for which the Potency result in assay [1], in assay [2], in assay [3], in assay [4], in [5] and in assay [9] was “inactive” each time. Besides, the Potency in assay [6] was 6.33 µM (active) and 1.38 µM (active).
Turning to `O=[N+]([O-])c1c(Cl)c(Cl)c(Cl)c(Cl)c1Cl`, the Potency was 39.8 µM (active) and 31.7 µM (active) in assay [1]; 31.6 µM (active) and inactive in assay [5]; 8.9 µM (active) and 1.59 µM (active) in assay [10]. In addition, the Potency result in assay [2], in [4], in assay [6], in [7], in assay [8] and in [9] was “inactive” each time.
On to `Clc1nc(Cl)nc(Cl)n1`, for which the Potency entry in assay [1], in assay [2], in assay [3], in assay [4], in [5] and in assay [6] was “inactive” each time. Besides, the Potency result in [7], in [8] and in assay [9] was “inactive” each time.
For `CCC(C)c1ccc(O)cc1` (stereo unspecified), the Potency result in assay [1], in assay [2], in assay [3], in assay [4], in assay [5] and in assay [6] was “inactive” in each case. Further, the Potency result in assay [8] and in assay [9] was “inactive” in each case.
With `CC(C)(c1cc(Cl)c(O)c(Cl)c1)c1cc(Cl)c(O)c(Cl)c1`, the Potency result in assay [1], in assay [4], in [5] and in [8] was “inactive” each time. Also, the Potency was 35.6 µM (active) and 28.3 µM (active) in assay [6]; 35.6 µM (active) and 31.7 µM (active) in assay [7]; 63.3 µM (active) in assay [9].
On to `ClC1C(Cl)C(Cl)C(Cl)C(Cl)C1Cl` (stereo unspecified), for which the Potency result was “inactive and 39.9 µM (active) and 71 µM (active)” in [5]; 32.4 µM (active) and 35.6 µM (active) and 31.7 µM (active) in assay [7]; 39.7 µM (active) and inactive and 43.6 µM (active) in [8].
